Each structure is given as a SMILES string. Among all 55,000 compounds or so, about 530 (0.96%) were called active. A call without a number means that no potency is given here. Roughly 7% stayed inconclusive and do not appear here. Calls follow the shape of the dose curve; as a rule, active = well fitted cell-killing curve with a large enough effect; inconclusive = small, poorly fitted or top-dose-only effect; inactive = no such curve, though single readings can be large or run the other way. Many of the other results were omitted from the sample, so actives are more common in it than they were.
Potency is read from the fitted curve at half-maximal effect.

This assay in a line: qHTS Screen for Compounds that Selectively Target Cancer Cells with p53 Mutations: Cytotoxicity of p53 Null Cells at the Nonpermissive Temperature. Also: nearly all actives have a fitted effect of over 50% in size. The note with it: H1299 p53-null (neo) cells, 39C, ATPlite viability, 24 h; series mostly up to 46.1 µM. In short, it runs like this:
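Cells seeded at 600/well, 37C overnight. Compound added (up to 46 uM), plates shifted to 39C for 24 hr. ATPlite added, luminescence read after 20 min at room temperature.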
A general note: In qHTS, concentration-response curves come from the screen itself.
In the case of `O=c1n(Cc2cccc(C(F)(F)F)c2)c2ccccc2c2nc(-c3ccccc3)nn12`, the Potency entry was “inactive”.

For `COc1ccccc1Nc1cc(C(=O)NCCCN(C)C2CCCCC2)c2ccccc2n1`, the Potency was 12.6 µM (active).

On to `CCc1nn(CCCC(=O)NCc2ccc(C)cc2)c(=O)c2cc3occc3n12`, for which the Potency result is “inactive”.

Regarding `Oc1c(C(c2ccc(F)cc2)N2CCN(Cc3ccccc3)CC2)sc2nc(-c3ccco3)nn12` (centres undefined), the Potency result was “inactive”.

In the case of `COc1cc(C(=O)NCCc2csc3nc(-c4ccccc4C)nn23)cc(OC)c1OC`, the Potency result was “inactive”.

With `COc1ccc(CNC(=O)c2ccc3c(O)c(S(=O)(=O)c4ccccc4)c(=O)[nH]c3c2)cc1`, the Potency result is “inactive”.

Turning to `COc1ccc(OC)c(NC(=O)CSC2=Nc3ccccc3C3=NC(CC(=O)NCCc4ccccc4)C(=O)N23)c1` (centres undefined), the Potency entry was “inactive”.

As for `Cc1ccc(Nc2c(-c3ccc(C)s3)nc3ccccn23)cc1`, the Potency entry is “inactive”.

Regarding `Cc1ccc2[nH]cc(CCCN3C(=O)c4ccccc4C3=O)c2c1`, the activity, negative = cell killing was -0.898% [at 1.84 µM] (inactive).

`Cc1ccc(C(=O)Nc2ccc3[nH]c(=O)c(=O)[nH]c3c2)cc1`: the Potency entry is “inactive”.

For `Cc1cccc(NC(=O)CSc2ncc(-c3ccccc3)[nH]2)c1C`, the Potency entry is “inactive”.

`COc1cc(Cl)c(C)cc1NC(=O)CCc1nc2cccnc2n1Cc1cccs1`: the Potency entry is “inactive”.

Take `CCOc1ccc(NC(=O)CN(Cc2ccccc2)S(=O)(=O)c2ccc(Cl)cc2)cc1`: the Potency result was “inactive”.

Take `Nc1nnc(SCC(=O)Nc2ccc3nc(SCC(=O)Nc4ccccc4)sc3c2)s1`: the Potency entry is “inactive”.

Take `Cc1c(NC(=O)Cc2ccccc2)cccc1-c1nc2cccnc2s1`: the Potency result is “inactive”.

With `COc1ccc(-c2c3c(=O)n(C)c(=O)n(C)c3c3c(C)nc4ccccc4n23)cc1`, the Potency entry was “inactive”.

Consider `Cc1nc2sc(C)c(C)n2c(=O)c1S(=O)(=O)NCCc1ccc(Cl)cc1`, for which the Potency entry is “inactive”.

`Cc1ccc(CSc2nc3cccnc3n2Cc2ccc(C(=O)NC3CC3)cc2)cc1`: the Potency was 3.16 µM (active).

As to `Cc1ccc(S(=O)(=O)c2cn(Cc3ccccc3)c3cc(N4CCCC4)c(F)cc3c2=O)c(C)c1`, the Potency result is “inactive”.

In the case of `Cc1nn(Cc2ccc(F)cc2)c(C)c1NC(=O)c1cc(CC(C)C)on1`, the Potency entry is “inactive”.

`Cc1ccc(-c2nn3c(=O)cc(CN4CCN(S(=O)(=O)c5ccc(Cl)cc5)CC4)nc3s2)cc1`: the Potency result is “inactive”.

In the case of `O=C(NCc1ccccc1)c1cccc(NC(=O)N2CCSc3ncccc32)c1`, the Potency entry is “inactive”.

Consider `Cc1cc2n(n1)C(c1cc(C(C)(C)C)c(O)cc1O)Nc1ccccc1-2` (centres undefined), for which the Potency entry was “inactive”.

Consider `CCc1nnc(SCc2nc(-c3cccc(C)c3)oc2C)c2cc3sc(C)cc3n12`, for which the Potency result is “inactive”.

As to `O=C(CSc1nc2c(c(=O)[nH]1)CN(Cc1ccc(F)cc1)CC2)Nc1ccccc1Cl`, the Potency result is “inactive”.

Turning to `CCc1ccc(C2CC(=O)c3c([nH]c(C(=O)OCc4ccc(C)cc4)c3C)C2)cc1` (centres undefined), the Potency entry is “inactive”.

For the molecule `CC(C)c1ccc(NC(=O)c2ccc3c(O)c(S(=O)(=O)c4ccccc4)c(=O)[nH]c3c2)cc1`, the Potency is 7.94 µM (active).

`COc1cc(C(=O)N2CCN(c3ccc(Nc4ccc(C)cc4)nn3)CC2)cc(OC)c1OC`: the Potency result was “inactive”.

Turning to `CC(C)S(=O)(=O)c1oc(-c2ccc(F)cc2)nc1S(=O)(=O)c1ccc(F)cc1`, the Potency is 12.6 µM (active).

Consider `Cn1c(=O)c(=O)n(C)c2cc(NC(=O)c3ccccc3Br)ccc21`, for which the Potency result is “inactive”.

Consider `CC(C)(C)c1ccc(C(=O)NCc2nnc(SCC(=O)N3CCCc4ccccc43)n2-c2ccccc2)cc1`, for which the Potency result was “inactive”.

As for `CCCC(=O)Nc1cc(C(=O)NCc2ccc(OC)cc2)ccc1S(=O)(=O)c1ccc(Cl)cc1`, the Potency result was “inactive”.

For `CC(C)(C)NC(=O)CSc1nc(-c2ccc(F)cc2)cc(C(F)(F)F)n1`, the Potency result was “inactive”.

In the case of `CC1CCc2noc(NC(=O)c3ccc([N+](=O)[O-])cc3)c2C1` (centres undefined), the Potency entry is “inactive”.

Regarding `Cc1ccc(Cl)cc1N1CCN(C(=O)CN2C(=O)COc3ccc(S(=O)(=O)N4CCOCC4)cc32)CC1`, the Potency entry is “inactive”.

`Cc1c(C(=O)NCCCc2ccccc2)cccc1[N+](=O)[O-]`: the activity, negative = cell killing was -7.93% [at 1.84 µM] (inactive).

For `Cc1ccccc1NC(=O)c1c(NC(=O)c2ccccc2F)sc2c1CCC(C)C2` (centres undefined), the Potency entry is “inactive”.

`COc1ccc(C2(CNC(=O)C(c3ccccc3)c3ccccc3)CCOCC2)cc1OC`: the Potency result is “inactive”.

Turning to `CCC(CC)C(=O)N1CCc2cc(OC)c(OC)cc2C1COc1ccc(F)cc1` (centres undefined), the Potency entry was “inactive”.

On to `Cc1cccc(-n2c(=O)c3c(c4cc(C)ccc4n3C)n(CC(=O)Nc3ccccc3Cl)c2=O)c1`, for which the Potency entry is “inactive”.

For `CC(NC(=S)Nc1ccccc1)C1COc2ccccc2O1` (centres undefined), the Potency entry was “inactive”.

Take `COc1ccc(OCCn2cc(C(=O)C3CCCCC3)c3ccccc32)cc1`: the Potency entry was “inactive”.

`COc1cccc(N2CCN(S(=O)(=O)c3cc(Br)cc4c3N(C(=O)C3CC3)CC4)CC2)c1`: the Potency entry was “inactive”.

As to `COc1ccc2c(c1)c(N1CCCC1=O)c(C(=O)Nc1ccccc1C(F)(F)F)n2C`, the Potency result was “inactive”.

The values above are taken from PubChem BioAssay AID904 (National Center for Advancing Translational Sciences (NCATS), 2007).
